Publication PMC7862700, “An all-to-all approach to the identification of sequence-specific readers for epigenetic DNA modifications on cytosine”

Columns and labels:
Assay in all cases: DAPPL (digital affinity profiling via proximity ligation, sequencing); 10 mM Tris-HCl pH 7.5, 50 mM NaCl, 1 mM DTT, 4% glycerol, room temperature, 30 min; GST-TFs on glutathione beads, 16-mer random dsDNA library, 0.1% formaldehyde crosslink after washing; high values mean tight binding
Conditions in all cases: protein: recombinant; tags: N-terminal GST; dsDNA, one strand shown
FLI1 = biological target: T1, FLI1 (Homo sapiens, UniProt Q01543 1-452)
T1 sequence: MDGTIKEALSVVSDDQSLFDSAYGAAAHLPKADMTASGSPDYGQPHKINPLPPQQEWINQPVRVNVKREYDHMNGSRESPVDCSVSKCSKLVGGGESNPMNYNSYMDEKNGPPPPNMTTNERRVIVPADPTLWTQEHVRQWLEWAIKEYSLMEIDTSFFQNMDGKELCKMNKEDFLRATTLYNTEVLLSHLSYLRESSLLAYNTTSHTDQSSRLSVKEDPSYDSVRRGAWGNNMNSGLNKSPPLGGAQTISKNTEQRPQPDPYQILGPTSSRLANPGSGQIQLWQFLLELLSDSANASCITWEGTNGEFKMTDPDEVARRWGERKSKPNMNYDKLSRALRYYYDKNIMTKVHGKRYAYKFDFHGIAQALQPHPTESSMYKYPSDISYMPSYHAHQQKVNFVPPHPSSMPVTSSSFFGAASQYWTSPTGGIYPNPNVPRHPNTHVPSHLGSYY
Method in brief: (§1)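 Binding signal is given per hexamer as its read frequency for a factor divided by its frequency in the tag-only sample. GST-fused human transcription factors were expressed in yeast, captured on glutathione beads, barcoded with DNA and pooled with that sample, then incubated with 200 nmole of a 16-mer random double-stranded DNA library in Tris/NaCl/DTT/glycerol buffer for 30 min at room temperature. The pools were then washed, crosslinked, proximity-ligated, amplified by PCR and sequenced on an Illumina NextSeq500.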

ELK1 = biological target: T2, ELK1 (Homo sapiens, UniProt P19419 1-428)
T2 sequence: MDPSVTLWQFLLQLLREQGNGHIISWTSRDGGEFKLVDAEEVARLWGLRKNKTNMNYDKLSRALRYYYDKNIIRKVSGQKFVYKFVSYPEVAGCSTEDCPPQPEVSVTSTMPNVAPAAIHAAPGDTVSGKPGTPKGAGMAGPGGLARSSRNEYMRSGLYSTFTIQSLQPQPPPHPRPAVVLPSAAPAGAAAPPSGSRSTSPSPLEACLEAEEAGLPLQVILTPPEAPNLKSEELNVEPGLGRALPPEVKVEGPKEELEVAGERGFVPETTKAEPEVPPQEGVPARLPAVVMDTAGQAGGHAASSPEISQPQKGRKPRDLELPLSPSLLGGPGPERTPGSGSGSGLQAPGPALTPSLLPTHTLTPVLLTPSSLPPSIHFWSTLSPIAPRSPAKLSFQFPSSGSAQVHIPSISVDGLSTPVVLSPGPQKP
Method in brief: as §1

GABPA = biological target: T3, GABPA (Homo sapiens, UniProt Q06546 1-454)
T3 sequence: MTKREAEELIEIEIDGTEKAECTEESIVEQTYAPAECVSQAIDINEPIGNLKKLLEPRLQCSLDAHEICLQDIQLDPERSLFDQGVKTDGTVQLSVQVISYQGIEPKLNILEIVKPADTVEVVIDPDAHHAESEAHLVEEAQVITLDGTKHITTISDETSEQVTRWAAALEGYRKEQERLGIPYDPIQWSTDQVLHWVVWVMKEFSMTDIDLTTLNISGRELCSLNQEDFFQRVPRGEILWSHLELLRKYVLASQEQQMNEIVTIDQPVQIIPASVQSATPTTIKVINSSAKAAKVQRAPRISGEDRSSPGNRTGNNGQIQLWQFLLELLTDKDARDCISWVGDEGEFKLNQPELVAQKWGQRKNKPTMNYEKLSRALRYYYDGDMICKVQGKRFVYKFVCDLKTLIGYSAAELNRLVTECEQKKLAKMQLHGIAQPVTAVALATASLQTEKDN
Method in brief: as §1

ERG = biological target: T4, ERG (Homo sapiens, UniProt P11308 1-479)
T4 sequence: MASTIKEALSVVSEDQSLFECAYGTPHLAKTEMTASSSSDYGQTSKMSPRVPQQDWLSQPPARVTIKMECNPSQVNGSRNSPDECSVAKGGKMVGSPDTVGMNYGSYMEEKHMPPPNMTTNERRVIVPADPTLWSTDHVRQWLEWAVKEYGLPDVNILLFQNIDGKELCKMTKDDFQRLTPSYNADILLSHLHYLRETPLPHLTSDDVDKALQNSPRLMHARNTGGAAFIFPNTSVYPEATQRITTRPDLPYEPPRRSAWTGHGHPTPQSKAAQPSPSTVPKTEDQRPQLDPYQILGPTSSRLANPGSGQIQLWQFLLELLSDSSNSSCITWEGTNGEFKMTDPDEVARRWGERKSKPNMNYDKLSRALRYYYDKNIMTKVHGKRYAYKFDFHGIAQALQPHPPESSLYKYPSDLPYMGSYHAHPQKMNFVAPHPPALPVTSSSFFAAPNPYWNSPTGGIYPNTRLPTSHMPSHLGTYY
Method in brief: as §1

EHF = biological target: T5, EHF (Homo sapiens, UniProt Q9NZC4 1-300)
T5 sequence: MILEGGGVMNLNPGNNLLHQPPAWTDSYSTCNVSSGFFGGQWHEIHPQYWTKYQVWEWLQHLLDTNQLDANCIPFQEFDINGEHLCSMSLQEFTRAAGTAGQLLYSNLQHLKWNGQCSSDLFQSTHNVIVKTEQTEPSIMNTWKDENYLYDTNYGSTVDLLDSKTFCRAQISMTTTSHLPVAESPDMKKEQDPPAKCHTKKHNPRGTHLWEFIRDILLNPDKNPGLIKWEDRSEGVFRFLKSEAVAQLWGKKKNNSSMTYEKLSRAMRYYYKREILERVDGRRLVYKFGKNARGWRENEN
Method in brief: as §1

SPI1 = SPI1 (Homo sapiens, UniProt P17947 1-270)
Method in brief: as §1

SPIB = SPIB (Homo sapiens, UniProt Q01892 1-262)
Chain of SPIB (Q01892 whole entry): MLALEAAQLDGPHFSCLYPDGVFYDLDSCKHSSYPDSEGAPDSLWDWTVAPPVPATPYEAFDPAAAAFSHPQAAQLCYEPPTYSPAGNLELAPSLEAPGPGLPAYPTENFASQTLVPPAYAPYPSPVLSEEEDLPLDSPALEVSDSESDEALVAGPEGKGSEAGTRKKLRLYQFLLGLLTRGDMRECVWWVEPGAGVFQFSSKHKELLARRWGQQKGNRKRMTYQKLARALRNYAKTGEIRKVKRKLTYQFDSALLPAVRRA
Method in brief: as §1

FEV = biological target: T6, FEV (Homo sapiens, UniProt Q99581 1-238)
T6 sequence: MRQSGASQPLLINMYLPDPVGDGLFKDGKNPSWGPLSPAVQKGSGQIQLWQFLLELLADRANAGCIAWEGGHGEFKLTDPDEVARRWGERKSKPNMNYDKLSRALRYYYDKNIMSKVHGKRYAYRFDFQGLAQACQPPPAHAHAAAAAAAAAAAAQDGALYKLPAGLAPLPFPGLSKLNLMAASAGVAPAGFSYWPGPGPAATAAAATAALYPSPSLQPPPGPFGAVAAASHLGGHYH
Method in brief: as §1

ETV5 = ETV5 (Homo sapiens, UniProt P41161 1-510)
Chain of ETV5 (P41161 whole entry): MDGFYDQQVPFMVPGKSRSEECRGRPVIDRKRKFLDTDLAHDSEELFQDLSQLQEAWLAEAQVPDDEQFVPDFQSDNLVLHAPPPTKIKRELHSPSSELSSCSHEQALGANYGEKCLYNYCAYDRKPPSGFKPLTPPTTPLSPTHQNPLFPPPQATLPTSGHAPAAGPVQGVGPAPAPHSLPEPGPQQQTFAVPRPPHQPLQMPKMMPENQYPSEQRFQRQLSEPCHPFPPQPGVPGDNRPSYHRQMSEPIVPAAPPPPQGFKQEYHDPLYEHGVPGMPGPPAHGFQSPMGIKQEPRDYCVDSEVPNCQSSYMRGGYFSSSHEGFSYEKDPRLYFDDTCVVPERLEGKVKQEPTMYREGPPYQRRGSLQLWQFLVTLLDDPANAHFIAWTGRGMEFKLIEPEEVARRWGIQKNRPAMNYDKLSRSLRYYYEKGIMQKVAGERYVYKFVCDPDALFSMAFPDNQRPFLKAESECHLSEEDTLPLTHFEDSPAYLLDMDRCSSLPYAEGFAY
Method in brief: as §1

SPIC = biological target: T7, SPIC (Homo sapiens, UniProt Q8N5J4 1-248)
T7 sequence: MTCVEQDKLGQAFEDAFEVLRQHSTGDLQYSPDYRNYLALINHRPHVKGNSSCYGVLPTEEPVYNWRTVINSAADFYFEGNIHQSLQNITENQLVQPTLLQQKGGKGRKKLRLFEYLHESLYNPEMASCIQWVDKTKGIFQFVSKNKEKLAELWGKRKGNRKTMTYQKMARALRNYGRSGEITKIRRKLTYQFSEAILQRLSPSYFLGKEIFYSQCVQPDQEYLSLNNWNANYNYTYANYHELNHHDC
Method in brief: as §1

ELF4 = ELF4 (Homo sapiens, UniProt Q99607 1-663)
Chain of ELF4 (Q99607 whole entry): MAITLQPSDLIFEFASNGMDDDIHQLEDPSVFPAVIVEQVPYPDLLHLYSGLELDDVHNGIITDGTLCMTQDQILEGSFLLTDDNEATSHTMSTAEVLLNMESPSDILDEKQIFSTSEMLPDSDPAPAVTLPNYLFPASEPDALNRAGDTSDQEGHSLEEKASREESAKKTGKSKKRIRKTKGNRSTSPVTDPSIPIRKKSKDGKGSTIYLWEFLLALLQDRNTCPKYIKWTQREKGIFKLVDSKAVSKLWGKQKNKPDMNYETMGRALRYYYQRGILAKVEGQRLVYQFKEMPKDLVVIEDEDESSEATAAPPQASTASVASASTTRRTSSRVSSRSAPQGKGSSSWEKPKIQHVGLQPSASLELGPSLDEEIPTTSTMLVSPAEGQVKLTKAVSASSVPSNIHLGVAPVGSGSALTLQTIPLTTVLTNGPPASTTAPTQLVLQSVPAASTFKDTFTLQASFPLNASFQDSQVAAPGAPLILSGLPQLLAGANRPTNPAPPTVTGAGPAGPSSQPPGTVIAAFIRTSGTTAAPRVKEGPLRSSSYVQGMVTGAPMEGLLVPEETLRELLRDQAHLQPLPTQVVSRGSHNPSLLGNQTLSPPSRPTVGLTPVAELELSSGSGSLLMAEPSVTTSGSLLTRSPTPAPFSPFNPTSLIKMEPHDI
Method in brief: as §1

ETV1 = ETV1 (Homo sapiens, UniProt P50549 1-477)
Chain of ETV1 (P50549 whole entry): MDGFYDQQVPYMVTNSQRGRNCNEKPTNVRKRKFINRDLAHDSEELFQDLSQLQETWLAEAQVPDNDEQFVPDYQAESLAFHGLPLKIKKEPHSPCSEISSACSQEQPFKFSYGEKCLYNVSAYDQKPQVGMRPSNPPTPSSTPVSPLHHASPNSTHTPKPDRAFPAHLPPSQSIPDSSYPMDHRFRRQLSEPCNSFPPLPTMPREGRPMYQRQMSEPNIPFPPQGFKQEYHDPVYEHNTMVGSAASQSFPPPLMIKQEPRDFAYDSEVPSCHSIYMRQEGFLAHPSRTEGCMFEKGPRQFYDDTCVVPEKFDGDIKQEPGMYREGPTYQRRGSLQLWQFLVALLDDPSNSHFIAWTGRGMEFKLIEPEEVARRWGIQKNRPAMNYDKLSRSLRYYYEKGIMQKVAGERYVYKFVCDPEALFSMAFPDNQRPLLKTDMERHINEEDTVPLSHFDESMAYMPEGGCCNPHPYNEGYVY
Method in brief: as §1

ERF = biological target: T8, ERF (Homo sapiens, UniProt P50548 1-548)
T8 sequence: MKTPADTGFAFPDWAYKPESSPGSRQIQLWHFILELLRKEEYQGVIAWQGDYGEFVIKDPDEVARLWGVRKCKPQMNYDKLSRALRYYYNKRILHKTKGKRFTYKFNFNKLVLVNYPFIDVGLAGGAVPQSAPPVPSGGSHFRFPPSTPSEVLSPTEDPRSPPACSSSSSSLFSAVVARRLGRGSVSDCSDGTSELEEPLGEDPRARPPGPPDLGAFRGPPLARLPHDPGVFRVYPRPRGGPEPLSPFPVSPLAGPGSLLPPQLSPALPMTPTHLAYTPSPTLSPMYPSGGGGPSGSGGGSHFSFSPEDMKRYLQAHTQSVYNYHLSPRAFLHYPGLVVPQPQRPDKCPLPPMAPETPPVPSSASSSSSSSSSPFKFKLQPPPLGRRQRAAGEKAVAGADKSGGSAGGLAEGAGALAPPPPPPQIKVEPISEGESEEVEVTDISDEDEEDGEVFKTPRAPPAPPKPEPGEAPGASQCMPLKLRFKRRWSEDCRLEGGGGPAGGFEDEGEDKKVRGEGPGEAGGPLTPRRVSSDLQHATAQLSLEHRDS
Method in brief: as §1

ETV3L = biological target: T9, ETV3L (Homo sapiens, UniProt Q6ZN32 1-361)
T9 sequence: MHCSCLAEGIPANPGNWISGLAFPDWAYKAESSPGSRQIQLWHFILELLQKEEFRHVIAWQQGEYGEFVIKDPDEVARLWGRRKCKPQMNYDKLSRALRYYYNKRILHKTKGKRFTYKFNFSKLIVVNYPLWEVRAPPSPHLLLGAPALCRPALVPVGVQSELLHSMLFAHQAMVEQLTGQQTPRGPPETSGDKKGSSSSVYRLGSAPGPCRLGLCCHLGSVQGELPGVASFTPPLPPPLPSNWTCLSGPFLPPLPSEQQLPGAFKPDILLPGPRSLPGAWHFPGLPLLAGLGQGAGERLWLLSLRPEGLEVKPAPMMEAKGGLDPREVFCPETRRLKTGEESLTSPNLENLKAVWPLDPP
Method in brief: as §1

ETV3 = biological target: T10, ETV3 (Homo sapiens, UniProt P41162-2 1-143)
T10 sequence: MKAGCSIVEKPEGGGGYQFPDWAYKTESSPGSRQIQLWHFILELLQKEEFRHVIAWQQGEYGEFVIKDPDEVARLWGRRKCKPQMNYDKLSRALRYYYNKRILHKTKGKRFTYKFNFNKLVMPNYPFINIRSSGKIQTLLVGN
Method in brief: as §1

ELF1 = ELF1 (Homo sapiens, UniProt P32519 1-619)
Chain of ELF1 (P32519 whole entry): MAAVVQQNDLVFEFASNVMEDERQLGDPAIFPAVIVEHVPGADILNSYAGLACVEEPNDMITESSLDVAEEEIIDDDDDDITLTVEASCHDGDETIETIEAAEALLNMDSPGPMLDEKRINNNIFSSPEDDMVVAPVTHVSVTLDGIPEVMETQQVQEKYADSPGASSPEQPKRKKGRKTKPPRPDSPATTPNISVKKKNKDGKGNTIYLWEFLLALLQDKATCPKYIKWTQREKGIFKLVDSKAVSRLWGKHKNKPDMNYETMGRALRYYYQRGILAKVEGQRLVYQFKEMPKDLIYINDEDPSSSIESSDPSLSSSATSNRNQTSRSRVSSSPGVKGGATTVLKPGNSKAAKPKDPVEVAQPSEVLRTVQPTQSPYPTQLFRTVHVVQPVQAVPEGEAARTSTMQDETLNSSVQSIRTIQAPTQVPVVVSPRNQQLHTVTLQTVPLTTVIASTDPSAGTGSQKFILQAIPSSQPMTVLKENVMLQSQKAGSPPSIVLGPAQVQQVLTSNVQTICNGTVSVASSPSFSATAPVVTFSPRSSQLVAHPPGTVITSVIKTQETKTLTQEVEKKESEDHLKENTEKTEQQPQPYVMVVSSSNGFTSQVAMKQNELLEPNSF
Method in brief: as §1

ETS2 = biological target: T11, ETS2 (Homo sapiens, UniProt P15036 1-469)
T11 sequence: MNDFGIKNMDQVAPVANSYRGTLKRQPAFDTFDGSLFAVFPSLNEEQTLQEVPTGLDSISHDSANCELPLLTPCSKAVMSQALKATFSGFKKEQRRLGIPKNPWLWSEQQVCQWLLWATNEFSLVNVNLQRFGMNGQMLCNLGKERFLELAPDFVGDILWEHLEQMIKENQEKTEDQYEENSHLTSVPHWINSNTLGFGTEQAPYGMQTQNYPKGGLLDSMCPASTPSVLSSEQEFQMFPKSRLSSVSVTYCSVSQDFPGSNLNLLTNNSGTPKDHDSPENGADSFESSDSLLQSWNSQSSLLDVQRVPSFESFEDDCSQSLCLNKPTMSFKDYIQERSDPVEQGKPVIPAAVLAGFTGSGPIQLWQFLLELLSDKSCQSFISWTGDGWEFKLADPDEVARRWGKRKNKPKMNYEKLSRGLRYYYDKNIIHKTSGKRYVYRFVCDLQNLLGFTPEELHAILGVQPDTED
Method in brief: as §1

ETV6 = ETV6 (Homo sapiens, UniProt P41212 1-452)
Chain of ETV6 (P41212 whole entry): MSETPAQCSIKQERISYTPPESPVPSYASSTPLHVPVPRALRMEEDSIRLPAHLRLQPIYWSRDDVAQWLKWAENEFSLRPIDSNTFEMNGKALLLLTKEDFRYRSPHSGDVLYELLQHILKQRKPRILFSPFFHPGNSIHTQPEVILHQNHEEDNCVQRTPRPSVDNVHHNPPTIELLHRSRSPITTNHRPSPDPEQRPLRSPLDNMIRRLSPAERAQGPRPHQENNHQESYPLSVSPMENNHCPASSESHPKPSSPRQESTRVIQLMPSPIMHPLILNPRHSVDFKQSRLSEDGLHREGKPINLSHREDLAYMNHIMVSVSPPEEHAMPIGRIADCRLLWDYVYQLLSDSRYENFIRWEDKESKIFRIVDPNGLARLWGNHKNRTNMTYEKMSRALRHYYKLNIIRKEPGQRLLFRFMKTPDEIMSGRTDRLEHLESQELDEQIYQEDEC
Method in brief: as §1

Row | Sequence | binding signal (FLI1) | binding signal (ELK1) | binding signal (GABPA) | binding signal (ERG) | binding signal (EHF) | binding signal (SPI1) | binding signal (SPIB) | binding signal (FEV) | binding signal (ETV5) | binding signal (SPIC) | binding signal (ELF4) | binding signal (ETV1) | binding signal (ERF) | binding signal (ETV3L) | binding signal (ETV3) | binding signal (ELF1) | binding signal (ETS2) | binding signal (ETV6)
1 | CCGATG | 1.07 fold enrichment (6-mer frequency, TF over GST control) | 1.1 fold enrichment (6-mer frequency, TF over GST control) | 1.18 fold enrichment (6-mer frequency, TF over GST control) | 1.06 fold enrichment (6-mer frequency, TF over GST control) | 1.03 fold enrichment (6-mer frequency, TF over GST control) | 1.08 fold enrichment (6-mer frequency, TF over GST control) | 1.2 fold enrichment (6-mer frequency, TF over GST control) | 1.08 fold enrichment (6-mer frequency, TF over GST control) | 1.11 fold enrichment (6-mer frequency, TF over GST control) | 1.2 fold enrichment (6-mer frequency, TF over GST control) | 1.14 fold enrichment (6-mer frequency, TF over GST control) | 1.1 fold enrichment (6-mer frequency, TF over GST control) | 1.1 fold enrichment (6-mer frequency, TF over GST control) | 1.1 fold enrichment (6-mer frequency, TF over GST control) | 1.12 fold enrichment (6-mer frequency, TF over GST control) | – | – | –
2 | TGGACC | 1.11 fold enrichment (6-mer frequency, TF over GST control) | 1.03 fold enrichment (6-mer frequency, TF over GST control) | 1.09 fold enrichment (6-mer frequency, TF over GST control) | 1.04 fold enrichment (6-mer frequency, TF over GST control) | 1.1 fold enrichment (6-mer frequency, TF over GST control) | 1.1 fold enrichment (6-mer frequency, TF over GST control) | 1.02 fold enrichment (6-mer frequency, TF over GST control) | 1.17 fold enrichment (6-mer frequency, TF over GST control) | 1.05 fold enrichment (6-mer frequency, TF over GST control) | 1.16 fold enrichment (6-mer frequency, TF over GST control) | 1.06 fold enrichment (6-mer frequency, TF over GST control) | 1.08 fold enrichment (6-mer frequency, TF over GST control) | 1.11 fold enrichment (6-mer frequency, TF over GST control) | 1.13 fold enrichment (6-mer frequency, TF over GST control) | 1.04 fold enrichment (6-mer frequency, TF over GST control) | 1.06 fold enrichment (6-mer frequency, TF over GST control) | 1.04 fold enrichment (6-mer frequency, TF over GST control) | 1.08 fold enrichment (6-mer frequency, TF over GST control)
